The source of these data is PubChem BioAssay (NCATS).

Several values for one entry are separate records, joined by “and”; a condition that tells them apart may be missing. Equal values may be shown once. Inconclusive results are not listed. Where a call stands in place of a potency, no number is given. The source holds several records for some structures; these can differ, active in one and inactive in another. Activity calls are given as the source filed them. Calls come from the whole dose curve; as a rule, active = well fitted cell-killing curve with a large enough effect; inconclusive = small, poorly fitted or top-dose-only effect; inactive = flat fitted curve, though single readings scatter.

The assay is described as follows: Cellular viability qHTS for adrenocortical cancer (ACC) cell line NCI-H295R (AID 1963990). Note: nearly all actives have a fitted effect of over 60% in size. As to conditions: CellTiter-Glo ATP luminescence, 48 h; series mostly up to 46.1 µM. The source says: PI: Naris Nilubol, MD Surgical Oncology Program, National Cancer Institute (NCI) National Institute of Health (NIH), Bethesda, Maryland Adrenocortical cancer (ACC) is a rare malignancy with poor survival outcomes and few treatment options. Currently, mitotane is the only FDA-approved therapy for ACC. Although adjuvant radiation therapy is rarely utilized, it has the potential to improve survival in select cases. Through a quantitative high-throughput drug screen (qHTS), we identified auranofin (AF), a thioredoxin reductase (TXNRD) inhibitor, as a promising candidate drug. This study aims to evaluate whether AF can enhance the efficacy of radiation therapy in the treatment of ACC. Two human ACC cell lines, SW-13 and NCI-H295R, were screened using the National Center for Advancing Translational Sciences (NCATS) Pharmaceutical Collection (NPC) and the Mechanism Interrogation PlatE (MIPE) library (~4,991 compounds). CellTiter-Glo (Cat # G7570, Promega, Madison, WI) was utilized to measure cell viability. Described herein are the results of the corresponding viability assay.
PROTOCOL TABLE (as described by Inglese J, Shamu CE and Guy RK. 2007) SEQUENCE No. (e.g., 1, 2, 3, etc.); […] (e.g., Cells, Incubation, Reagent, etc.); VALUE; DESCRIPTION. 1; Cells; 5 uL; white, solid-bottom, 1536-well tissue-culture treated plates. 2; Time; overnight culture at 37C with 5% CO2. 3; Compounds and control; 23 nL; Kalypsis pin tool (Wako USA) equipped with a 1536-well pin head to transfer to the assay plates. 4; Time; 48 hours; 37C with 5% CO2. 5; Reagent; 4 uL; CellTiter-Glo luminescent substrate mix. 6; Time; 20 min at room temperature. 7; Detection; Luminescence; ViewLux plate reader NOTES (numbers refer to Sequence numbers above) 1. NCI-H295R cells were harvested from a T175 flask and resuspended in ITS-supplemented DMEM serum-free medium at a concentration of 300 000 cells/mL. Then 5 uL of resuspended cells were dispensed into each well of white, solid-bottom, 1536-well tissue-culture-treated plates using a multidrop combi dispenser. The plates were covered with stainless steel gasket lids. 2-3. The plates were cultured overnight at 37C with 5% CO2. Twenty-three nL of compounds (eight selected concentrations from the NPC / MIPE) or positive control (10 mM stock of bortezomib) in DMSO was transferred to each well of the assay plate using a pin tool (Kalypsys, San Diego, CA, USA). The final concentration of the compounds in the 5 uL assay volume ranged from 0.5 nM to 46 uM. 4-6. After 48 hours of incubation at 37C and 5% CO2, 4 uL of CellTilter-Glo luminescent substrate mix (Promega, Madison, WI, USA) was added to each well. Then the plates were incubated for 20 minutes at room temperature. 7. After incubation, luminescence was measured using a ViewLux plate reader (PerkinElmer, Waltham, MA, USA) with a clear filter was used to measure the number of metabolically competent cells. To determine compound activity in the qHTS assay, the titration-response data for each sample was plotted and modeled by a four-parameter logistic fit yielding IC50 and efficacy (maximal response) values. Raw plate reads for each titration point were normalized relative to positive control ([…], 100% inhibition) and DMSO-only wells (basal, 0%). REFERENCES: Inglese J, Shamu CE and Guy RK, Reporting data from high throughput screening of small molecule libraries, Nature Chemical Biology, 2007, 3(8): 438-441. doi.org/10.1038/nchembio0807-438.
As to `CCc1nc(C(N)=O)c(Nc2ccc(N3CCC(N4CCN(C)CC4)CC3)c(OC)c2)nc1NC1CCOCC1`, the Potency is 2.82 µM (active). The same measure for `NC(=O)CCCCC1CCSS1` (stereo not given): “inactive”; for `[2H]C([2H])([2H])C(O)([C@@H](C)/C=C/[C@@H](C)[C@H]1CC[C@H]2/C(=C/C=C3C[C@@H](O)C[C@H](O)C3)CCC[C@]12C)C([2H])([2H])[2H]`: “inactive”. The same measure for `Nc1ncnc2c1c(-c1cccc(OCc3ccccc3)c1)cn2C1CC(CN2CCC2)C1` (stereo not given): “inactive”; for `COc1ccc(CNC(=O)Nc2ncc([N+](=O)[O-])s2)cc1`: 28.2 µM (active); for `CN1CCN(C(c2ccccc2)c2ccccc2)CC1`: “inactive”.

Take `CCCCCCCCCCCCCCCC(=O)O[C@H]1[C@@H](O)[C@@H](O)[C@@H]([C@H](NC(=O)[C@@H]2C[C@@H](CCC)CN2C)[C@H](C)Cl)O[C@@H]1SC`: the Potency entry was “inactive”. `Nc1c2c(nc3ccccc13)CCCC2`: the Potency result was “inactive”. The same measure for `Cc1sc2c(c1C)C(c1ccc(Cl)cc1)=N[C@@H](CC(=O)Nc1ccc(OCCOCCOCCOCCNc3cccc4c3C(=O)N(C3CCC(=O)NC3=O)C4=O)cc1)c1nnc(C)n1-2` (stereo not given in full): 3.98 µM (active); for `O=c1cc(N2CCOCC2)oc2c(-c3ccc4c(c3)OCCO4)csc12`: 2.51 µM (active). Then `C=CC(=O)N1C[C@H](Nc2ncnc3[nH]ccc23)CC[C@@H]1C`, with “inactive”. For the compound `COc1cc(OC)c(/C=C/S(=O)(=O)Cc2ccc(OC)c(OP(=O)(O)O)c2)c(OC)c1`, the Potency was 0.0282 µM (active). Take `O=C(O)CCc1ccc(NCc2cccc(Oc3ccccc3)c2)cc1`: the Potency result is “inactive”.

In the case of `C[C@@H]1CN(c2c(F)c(F)c3c(=O)c(C(=O)O)cn(C4CC4)c3c2F)C[C@H](C)N1`, the Potency entry is “inactive”.

Turning to `CCC(=O)NC[C@H](Cc1ccc(OCCc2nc(-c3ccccc3)oc2C)cc1)N/C(C)=C\C(=O)c1ccc(C(F)(F)F)cc1`, the Potency result is “inactive”.

For the compound `CCOc1ccc(NC(C)=O)cc1`, the Potency entry is “inactive”. On to `COc1cc(OC2CCN(C)CC2)ccc1Nc1ncc2c(n1)n(C1CCCC1)c(=O)n2C`, for which the Potency is 15.8 µM (active). For the compound `CC12CC3CC(C)(C1)CC(N)(C3)C2`, the Potency result is “inactive”. Then `COc1ccc(/C(C)=C/C(=O)O)c(OC)c1`, with “inactive”; and `Cc1c[nH]c2ncnc(N3CCC(CN)(C(=O)Nc4cccc(OC(=O)N(C)C)c4)CC3)c12`, with “inactive and 22.4 µM (active)”; and `N#Cc1c(N)nc(N)nc1N[C@H](c1nc2c(F)ccc(Cl)c2c(=O)n1-c1cccnc1)C1CC1`, with 22.4 µM (active). In the case of `CCC(=O)NCC[C@@H]1CCc2ccc3c(c21)CCO3`, the Potency result is “inactive”. The same measure for `C=C1C(=O)O[C@@H]2[C@H]3O[C@]3(C)CC/C=C(\C)CC[C@@H]12`: 10 µM (active); for `Cc1c(C(C)C)c(=O)n(-c2ccccc2)n1C`: “inactive”. `C[C@H]1C[C@@H]2[C@H]([C@@H](O)C[C@@]3(C)[C@H]2CC[C@]3(O)C(=O)CO)[C@@]2(C)C=CC(=O)C=C12`: the Potency entry was “inactive”. As to `CNC(=O)c1cc(Oc2ccc(NC(=O)Nc3cc(C(C)(C)C)nn3-c3ccc4ncccc4c3)c(F)c2)ccn1`, the Potency was 31.6 µM (active). `COc1ccc(O)cc1`: the Potency result was “inactive”. Consider `CC(=O)OCC(=O)[C@@]1(O)[C@H](OC(C)=O)C[C@H]2[C@@H]3CCC4=CC(=O)C=C[C@]4(C)[C@@]3(F)[C@@H](O)C[C@@]21C`, for which the Potency entry was “inactive”. The same measure for `CCCCOC(=O)c1ccc(O)cc1`: “inactive”; for `OC[C@@H](O)[C@H](O)[C@H](O)[C@@H](O)CO`: “inactive”; for `C=CCNc1c(O)cc2c(O)c1C[C@@H](C)C[C@H](OC)[C@H](O)[C@@H](C)/C=C(/C)[C@H](OC(N)=O)[C@@H](OC)/C=C\C=C(\C)C(=O)N2`: 10 µM (active). Consider `CN1CCN2c3ncccc3Cc3ccccc3C2C1` (stereo not given), for which the Potency result was “inactive”. As for `Cc1[nH]c(=O)c(C#N)cc1-c1ccncc1`, the Potency entry is “inactive”. The same measure for `O=C1NCCc2[nH]c(-c3ccncc3)cc21`: 7.08 µM (active); for `Cc1cnc(C(=O)NCCc2ccc(S(=O)(=O)NC(=O)NC3CCCCC3)cc2)cn1`: “inactive”; for `NC(CS)C(=O)O` (stereo not given): “inactive”. As for `Nc1ccc(C(=O)N2CC3CC(CN(Cc4ccccc4)C3)C2)cc1`, the Potency entry is “inactive”.

On to `CC[C@H](Nc1ncnc2nc[nH]c12)c1nc2cccc(F)c2c(=O)n1-c1ccccc1`, for which the Potency entry was “inactive”.

Consider `COc1cc2ncnc(Nc3cccc(Br)c3)c2cc1OC`, for which the Potency result is “inactive”. In the case of `CCC(C)CNCC(=O)N1CCc2sccc2C1c1cccc(C)n1` (stereo not given), the Potency result was “inactive”.
